High-throughput results from PubChem.
In the library only some 1.6% were active in any assay of this set; here they are far more common.
dFosB activator = mouse delta FosB homodimer activation; P13346; purified delta FosB, TAMRA-CDK5 oligo fluorescence polarization; percent of positive-control signal above neutral wells; activation, % at 25 µM; 0.99% of 340,000 active;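 active = mean activation above about 17%, with every replicate also reaching it, limit read from the data, passing the limit was not always enough; inconclusive = only one of the two conditions met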
Target sequence (P13346 whole entry, looked up): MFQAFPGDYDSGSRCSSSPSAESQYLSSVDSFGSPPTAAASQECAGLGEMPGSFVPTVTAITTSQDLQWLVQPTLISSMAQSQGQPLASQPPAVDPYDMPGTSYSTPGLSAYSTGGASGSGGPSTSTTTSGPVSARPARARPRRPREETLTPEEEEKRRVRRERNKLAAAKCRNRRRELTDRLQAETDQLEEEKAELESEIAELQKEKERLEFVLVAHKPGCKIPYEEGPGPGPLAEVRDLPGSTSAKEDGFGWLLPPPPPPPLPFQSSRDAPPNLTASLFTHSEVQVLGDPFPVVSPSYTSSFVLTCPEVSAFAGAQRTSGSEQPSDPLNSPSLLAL
DYRK1A inh = Dyrk1A (rat) kinase inhibition | ADP-Glo luminescence, NFATc1 peptide | inhibition, % at 12.5 µM | 0.43% of 310,000 active; in the data active = inhibition above about 50%
A1 inh = inhibitors of the anti-apoptotic protein A1, read as caspase activation. AID 2462. caspase activation, % (test concentration not listed). MEF A1-2A-BIM cells, Caspase-Glo 3/7 luminescence, 3 h; percent of clofoctol response, vehicle zero. 0.066% of 330,000 active;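 active = over half of replicate activation scores above 10%, or exactly half above 10 with the replicate mean above 10; inconclusive = replicate mean below 10 yet half the replicates above 10; inactive = over half of replicates below 10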
B2AR ag = human beta-2 adrenergic receptor agonism by FAP | AID 504454 | Am2.2-beta2AR cells, FAP receptor internalization, flow cytometry | response, % (test concentration not listed) | 0.43% of 340,000 active | P07550;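 active = response above a set limit, near 3 SD of response in nonfluorescent compounds, cut at about 42% in these data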
Dyrk1A artifact = ADP-Glo luciferase interference, Dyrk1A counter-screen. shares compounds with DYRK1A inh. ADP-Glo luciferase artifact assay, no Dyrk1A, luminescence. AC50, µM (doses to about 12 µM). 1,300 tested, under 10 active. AID 588348;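 active = fitted half-maximal dose AC50 no more than ten times the top valid tested dose, with luminescence dropping as dose rises; inconclusive = poor fit, or flat fit with 30 to 70% inhibition; inactive = the rest, signal increases included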
Each line names hits and unclear results; the compound was inactive in the other large screens (follow-up assays come after a bar, where shown).

COc1ccc(OC)c(NC(=O)COC(=O)Cc2ccc(Br)cc2)c1	none
CCC(C)[C@H]1CNCCN1CCc1cccc2ccccc12 (stereo partly drawn)	DYRK1A inh 50.9 | Dyrk1A artifact inactive
O=C(Nc1ccccc1Cl)c1csc(-c2cccnc2)n1	DYRK1A inh 74.9 | Dyrk1A artifact inactive
CCS(=O)(=O)Nc1ccc(-c2nnc(SCC(=O)OC)o2)cc1	none
COC(=O)c1cc(OC)c(OC)cc1NC(=O)c1ccccc1	none
Cc1cc(C)c(S(=O)(=O)/N=C2\C=C(NS(=O)(=O)c3ccccc3)C(=O)c3ccccc32)c(C)c1	none
CC(=O)Nc1ccc(SCc2ncc(-c3ccccc3)o2)cc1	DYRK1A inh 64.2 | Dyrk1A artifact inactive
COc1cccc(Nc2nc(-c3ccc(O)cc3)cs2)c1	DYRK1A inh 54.2 | Dyrk1A artifact inactive
CN(C)CCNC(=O)c1cc2c(s1)-c1ccccc1OC2	DYRK1A inh 68.3 | Dyrk1A artifact inactive
O=C(CN1C(=O)C2CCCCC2C1=O)Nc1cc(C(F)(F)F)ccc1N1CCCC1 (stereo not drawn)	none
CCn1c2ccccc2c2cc(/C=N/O)ccc21	DYRK1A inh 79.9 | Dyrk1A artifact inactive
CN(Cc1cn(C)nc1-c1ccccc1F)C1CCOC1 (stereo not drawn)	none
CCOC(=O)c1cc(NC(=O)CC(C)(C)CC(=O)O)ccc1N1CCCCC1	none
CSc1nnc(-c2cc3c(-c4ccccc4)nn(C)c3s2)n1C	DYRK1A inh 52.0, A1 inh inconclusive | Dyrk1A artifact inactive
CN(C)N1C(=O)c2c(Cl)c(Cl)c(Cl)c(Cl)c2C1=O	none (no result: A1 inh)
Cc1ccc(OCC(=O)Nc2nc(C)c(Cl)cc2Cl)c([N+](=O)[O-])n1	none
COc1ccc(-n2c(Cn3c(=O)sc4ccccc43)nnc2SCC(=O)N2CCOCC2)cc1	DYRK1A inh 55.9 | Dyrk1A artifact inactive
Cc1ccccc1S(=O)(=O)Cc1ccc(C(=O)NCCCN2CCCC(C)C2)o1 (stereo not drawn)	none (no result: B2AR ag)
O=C(CSc1nnnn1-c1ccc(O)cc1)Nc1ccc(N2CCOCC2)c(Cl)c1	DYRK1A inh 51.0 | Dyrk1A artifact inactive
COc1ccc(N(CC(=O)Nc2ccc3c(c2)OCCO3)S(=O)(=O)c2c(C)nn(C)c2C)cc1	DYRK1A inh 56.2 | Dyrk1A artifact inactive
O=C(COC(=O)c1cc[n+]([O-])cc1)NCc1ccccc1Cl	none
Cn1c(=O)[nH]c2cc3ccccc3cc21	DYRK1A inh 51.9 | Dyrk1A artifact inactive
O=c1[nH]c(=S)[nH]c2sccc12	DYRK1A inh 63.6 | Dyrk1A artifact inactive
c1csc(CNc2ncnc3ccc(-c4ccc5c(c4)OCCO5)cc23)c1	DYRK1A inh 71.9 | Dyrk1A artifact inactive
CCCNC(=O)C(Cc1cccc(OC)c1)NC(=O)c1ccc(C(C)(C)C)cc1 (stereo not drawn)	none
O=C(Nc1cccc(-c2cnc3ccccc3n2)c1)c1ccco1	none
CCN(CC)CCCNc1ccc2ncn3c4ccc(O)cc4c(=O)c1c23	dFosB activator 37.9, DYRK1A inh 86.8 (no result: A1 inh) | Dyrk1A artifact inactive
Cc1ccc(NC(=O)c2ccc(NCCc3ccccc3)c([N+](=O)[O-])c2)cc1F	none
COc1ccc(/C=C/C(=O)Nc2ccc(OC)nc2)cc1	none
COc1cccc(-c2noc(N)c2C#N)c1	DYRK1A inh 63.4 | Dyrk1A artifact inactive
CC1CCc2nc(NC(=O)CN3CCN(Cc4ccc5c(c4)OCO5)CC3)sc2C1 (stereo not drawn)	DYRK1A inh 55.2 | Dyrk1A artifact inactive
O=C(Nc1ccc(Cl)c(-c2nc3ccccc3[nH]2)c1)c1ccc2c(c1)OCO2	none
N=C1S/C(=C\c2ccc(O)cc2)C(=O)N1c1ccc(F)cc1	DYRK1A inh 77.8 | Dyrk1A artifact inactive
CC(C)N1C(=S)N(Cc2ccco2)C(=O)C1CC(=O)Nc1ccccc1 (stereo not drawn)	none
CCOc1ccccc1C(=O)NCC(=O)N(C)Cc1cccnc1	none
O=C(Nc1cccnc1)c1scc2c1OCCO2	DYRK1A inh 52.0 | Dyrk1A artifact inactive
COCCNC(=O)/C(C#N)=C\c1ccc(CNC(=O)C(=O)Nc2ccc(C)c(C)c2)o1	none
CN(C)C(=O)c1cc(C(=O)c2c(F)cccc2F)c[nH]1	none
Cc1cc(C(=O)CCC(=O)NCC(=O)Nc2c(C)cccc2C)c(C)s1	none
CC(NCC(O)c1ccc([N+](=O)[O-])cc1)C12CC3CC(CC(C3)C1)C2 (stereo not drawn)	none
CC(C)Oc1ccc(C2CNC(=O)C2)cc1 (stereo not drawn)	DYRK1A inh 53.6 | Dyrk1A artifact inactive
COC(=O)Cc1cc(C)cc2c(=O)cc(-c3ccoc3)oc12	none (no result: dFosB activator, DYRK1A inh)
C[C@H](NC(=O)c1nc[nH]c1C(=O)N1CCN(c2ccccc2)CC1)c1ccccc1	none
CN(C)CCNc1ccc2nnn3c4ccc(O)cc4c(=O)c1c23	none (no result: DYRK1A inh, A1 inh)
Cc1nc2c(c3c1[nH]c1ccccc13)C(=O)CC(C)(C)C2	DYRK1A inh 85.0 | Dyrk1A artifact inactive
O=C1NC(=O)/C(=C/c2ccc(O)cc2)S1	DYRK1A inh 89.8 | Dyrk1A artifact inactive
O=C(NCCSCc1ccco1)c1ccc(=O)[nH]c1	none
CC1Cc2cc(/C=C3/SC(=S)NC3=O)ccc2O1 (stereo not drawn)	DYRK1A inh 84.4 | Dyrk1A artifact inactive
COCCCNc1nc2nonc2nc1N(C)CC1CCCN1C (stereo not drawn)	none (no result: DYRK1A inh)
Cc1cc([N+](=O)[O-])nn1CCCC(=O)Nc1cccc(Cl)c1Cl	none
COCCCN1C(=O)c2ccc(C(=O)Nc3ccc(C)cc3C)cc2C1=O	none
CSc1ncccc1C(=O)OCC(=O)NCCCc1ccccc1	none (no result: DYRK1A inh)
CCCCNC(=S)Nc1ccc2cn[nH]c2c1	DYRK1A inh 80.7 | Dyrk1A artifact inactive
CCOC(=O)c1cnc2ccc(C)cc2c1Nc1ccc(N2CCOCC2)cc1	DYRK1A inh 60.8 | Dyrk1A artifact inactive
CN(C)C(=O)CCc1ccc2c3c([nH]c2c1)[C@]1(C)[C@@H](C(=O)N2CCOCC2)C[C@H](CC(=O)NCc2cccc(C(F)(F)F)c2)C(=O)N1CC3	none (no result: A1 inh)
O=C(O)c1cc(N=Cc2c(O)c3ccccc3oc2=O)ccc1O	DYRK1A inh 82.5 | Dyrk1A artifact inactive
O=C(Nc1nc2ccccc2s1)c1ccc(OCC2CCCO2)cc1 (stereo not drawn)	DYRK1A inh 57.2 | Dyrk1A artifact inactive
O=C(O)c1cc(N/N=C/c2c(O)ccc3ccccc23)ccc1Cl	DYRK1A inh 73.5 | Dyrk1A artifact inactive
Cc1cccc(NC2=C/C(=N/S(=O)(=O)c3cccs3)c3ccccc3C2=O)c1	none
N#Cc1c(C(F)(F)F)cc(-c2cccc(Cl)c2)[nH]c1=O	DYRK1A inh 54.2 | Dyrk1A artifact inactive
Cc1ccc(/C=c2\sc3n(c2=O)CN(c2ccc(Br)cc2)CN=3)o1	DYRK1A inh 62.4 | Dyrk1A artifact inactive
O=S(=O)(O)c1cccc(N=Nc2c(O)ccc3ccccc23)c1	DYRK1A inh 74.2 | Dyrk1A artifact inactive
COC(=O)c1cc(C)nc2c1C(=O)C(=O)C=C2N1CCOCC1	DYRK1A inh 60.6, B2AR ag 60.9 | Dyrk1A artifact inactive
CC1CCCC(NC(=O)CN2CCN(S(=O)(=O)c3ccc(Br)s3)CC2)C1C (stereo not drawn)	none (no result: A1 inh)
COc1ccc(-c2csc(N=C(N)N)n2)cc1	DYRK1A inh 81.9 | Dyrk1A artifact inactive
